# In the supplement of paper PMC8728848:
# The sample as a whole holds a higher share of the strongest signals than the screen did.
# B1: Epf (Streptococcus pyogenes) (protein)
# chain: GDHGPEFNGVMVVKAAEAEELPDDLMNFKGTWEVSADGSSGRFFSKGATDSYVFHLIPAKDVKKPGWREHNEVKDSYIKIDKQSIAARYKTSTTAPYSVAFKVNTKSLIKDHDYKITFEQGQIASGITVDYRIGSAFNKTTDDSFKISDESKYASNVKIEGEEQGFKQREQGDKTISFRTLKEGPMSLVLLSKVEKKPQGDLDVEFKNLKIIDVTNPSQLDKGVAYVGNKNVQLTLKSDDGRTNFEGDEISLFNSRGELLQTVTVTKDQQNPISITLSEDQAKSLKNKEKLKVSIKQKQSKKTSKDFFFEVGIDPKVEAKQKEKLLELDKVKKQIEDSINGDAWLPEKPVDLQGDHGLSAWSHPQFEK
# How the values were obtained:
# Assay in all cases: glycan array binding signal (z-score within array); higher = stronger binding
# Settings in all cases: glycan notation: IUPAC condensed, linker removed
# [1] = biological target: Fuc(a1-2)Gal(b1-3)GalNAc(a1-3)[Fuc(a1-2)]Gal(b1-4)Glc
# Outline: (§1)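 The binding signal is a Z-score computed within each array. Data were drawn from 3228 arrays in the Consortium for Functional Glycomics database, restricted to those with a known protein sequence. Scores were averaged over arrays of the same protein sequence at different concentrations or buffers, and over linkers, and negative values can be taken as non-binding.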
# Fuc(a1-2)Gal(b1-3)GlcNAc = biological target: Fuc(a1-2)Gal(b1-3)GlcNAc
# Outline: as §1
# [2] = biological target: Fuc(a1-2)Gal(b1-3)GlcNAc(b1-3)[Neu5Ac(a2-6)Gal(b1-4)GlcNAc(b1-6)]Gal(b1-4)Glc
# Outline: as §1
# [3] = biological target: Fuc(a1-2)Gal(b1-3)[Fuc(a1-4)]GlcNAc(b1-3)[Fuc(a1-3)[Gal(b1-4)]GlcNAc(b1-6)]Gal(b1-4)Glc
# Outline: as §1
# [4] = biological target: Fuc(a1-2)Gal(b1-4)GlcNAc(b1-2)Man
# Outline: as §1
# [5] = biological target: Fuc(a1-2)Gal(b1-4)GlcNAc(b1-2)[Fuc(a1-2)Gal(b1-4)GlcNAc(b1-4)]Man(a1-3)[Fuc(a1-2)Gal(b1-4)GlcNAc(b1-2)Man(a1-6)]Man(b1-4)GlcNAc(b1-4)GlcNAc
# Outline: as §1
# [6] = biological target: Fuc(a1-2)Gal(b1-4)GlcNAc(b1-3)[Fuc(a1-3)[Gal(b1-4)]GlcNAc(b1-6)]Gal(b1-4)Glc
# Outline: as §1
# [7] = biological target: Fuc(a1-2)[GalNAc(a1-3)]Gal(b1-4)GlcNAc(b1-6)GalNAc
# Outline: as §1
# [8] = biological target: Fuc(a1-3)[Gal(b1-4)]GlcNAc(b1-2)Man(a1-3)[Fuc(a1-3)[Gal(b1-4)]GlcNAc(b1-2)Man(a1-6)]Man(b1-4)GlcNAc(b1-4)[Fuc(a1-6)]GlcNAc
# Outline: as §1
# [9] = biological target: Fuc(a1-3)[Gal(b1-4)]GlcNAc(b1-6)[Gal(b1-3)GlcNAc(b1-3)]Gal(b1-4)Glc
# Outline: as §1
# [10] = biological target: Fuc(a1-3)[GalNAc(b1-4)]GlcNAc
# Outline: as §1
# Fuc(a1-4)GlcNAc = biological target: Fuc(a1-4)GlcNAc
# Outline: as §1
# [11] = biological target: Gal(a1-3)Gal(b1-4)GlcNAc(b1-6)GalNAc
# Outline: as §1
# Gal(a1-3)GalNAc = biological target: Gal(a1-3)GalNAc
# Outline: as §1
# [12] = biological target: Gal(b1-3)GalNAc(b1-4)Gal(b1-4)Glc
# Outline: as §1
# [13] = biological target: Gal(b1-3)GlcNAc(b1-3)Gal(b1-4)GlcNAc(b1-6)[Gal(b1-3)GlcNAc(b1-3)]Gal(b1-4)Glc
# Outline: as §1
# [14] = biological target: Gal(b1-3)GlcNAc(b1-3)Gal(b1-4)[Fuc(a1-3)]GlcNAc(b1-6)[Gal(b1-3)GlcNAc(b1-3)]Gal(b1-4)Glc
# Outline: as §1
# [15] = biological target: Gal(b1-3)[GlcNAc(b1-6)]GalNAc
# Outline: as §1
# [16] = biological target: Gal(b1-4)GlcNAc(b1-2)[Gal(b1-4)GlcNAc(b1-6)]Man(a1-6)[GlcNAc(b1-4)][Gal(b1-4)GlcNAc(b1-2)Man(a1-3)]Man(b1-4)GlcNAc(b1-4)GlcNAc
# Outline: as §1
# [17] = biological target: Gal(b1-4)GlcNAc(b1-3)Gal(b1-4)Glc
# Outline: as §1
# [18] = biological target: Gal(b1-4)GlcNAc(b1-3)Gal(b1-4)GlcNAc(b1-3)Gal(b1-4)GlcNAc(b1-3)Gal(b1-4)GlcNAc(b1-3)Gal(b1-4)GlcNAc(b1-2)Man(a1-3)[Gal(b1-4)GlcNAc(b1-3)Gal(b1-4)GlcNAc(b1-3)Gal(b1-4)GlcNAc(b1-3)Gal(b1-4)GlcNAc(b1-3)Gal(b1-4)GlcNAc(b1-2)Man(a1-6)]Man(b1-4)GlcNAc(b1-4)GlcNAc
# Outline: as §1
# [19] = biological target: Gal(b1-4)GlcNAc(b1-3)Gal(b1-4)[Fuc(a1-3)]GlcNAc(b1-3)Gal(b1-4)[Fuc(a1-3)]GlcNAc
# Outline: as §1
# [20] = biological target: Gal(b1-4)GlcNAc(b1-6)Gal(b1-4)GlcNAc
# Outline: as §1
# Gal3S(b1-4)Glc = biological target: Gal3S(b1-4)Glc
# Outline: as §1
# [21] = biological target: Gal3S(b1-4)[Fuc(a1-3)]GlcNAc
# Outline: as §1
# Gal6S(b1-4)GlcNAc6S = biological target: Gal6S(b1-4)GlcNAc6S
# Outline: as §1
# [22] = biological target: Glc(a1-6)Glc(a1-6)Glc(a1-6)Glc
# Outline: as §1
# [23] = biological target: GlcNAc(b1-3)Gal(b1-4)GlcNAc(b1-2)Man(a1-3)[GlcNAc(b1-3)Gal(b1-4)GlcNAc(b1-2)Man(a1-6)]Man(b1-4)GlcNAc(b1-4)GlcNAc
# Outline: as §1
# [24] = biological target: GlcNAc(b1-3)Gal(b1-4)GlcNAc(b1-3)Gal(b1-4)GlcNAc
# Outline: as §1
# [25] = biological target: GlcNAc(b1-3)Gal(b1-4)GlcNAc(b1-3)Gal(b1-4)GlcNAc(b1-2)[GlcNAc(b1-3)Gal(b1-4)GlcNAc(b1-3)Gal(b1-4)GlcNAc(b1-6)]Man(a1-6)[GlcNAc(b1-3)Gal(b1-4)GlcNAc(b1-3)Gal(b1-4)GlcNAc(b1-2)Man(a1-3)]Man(b1-4)GlcNAc(b1-4)[Fuc(a1-6)]GlcNAc
# Outline: as §1
binder,measurement,setting,value
B1,glycan array binding signal (z-score),[1],-0.202
same,glycan array binding signal (z-score),Fuc(a1-2)Gal(b1-3)GlcNAc,-0.175
same,glycan array binding signal (z-score),[2],0.514
same,glycan array binding signal (z-score),[3],3.33
same,glycan array binding signal (z-score),[4],0.654
same,glycan array binding signal (z-score),[5],-0.184
same,glycan array binding signal (z-score),[6],2.21
same,glycan array binding signal (z-score),[7],-0.052
same,glycan array binding signal (z-score),[8],-0.996
same,glycan array binding signal (z-score),[9],-2.21
same,glycan array binding signal (z-score),[10],2.73
same,glycan array binding signal (z-score),Fuc(a1-4)GlcNAc,-0.354
same,glycan array binding signal (z-score),[11],-1.75
same,glycan array binding signal (z-score),Gal(a1-3)GalNAc,0.627
same,glycan array binding signal (z-score),[12],-0.182
same,glycan array binding signal (z-score),[13],2.25
same,glycan array binding signal (z-score),[14],3.16
same,glycan array binding signal (z-score),[15],0.807
same,glycan array binding signal (z-score),[16],3.4
same,glycan array binding signal (z-score),[17],-1.14
same,glycan array binding signal (z-score),[18],2.53
same,glycan array binding signal (z-score),[19],-1.31
same,glycan array binding signal (z-score),[20],-0.547
same,glycan array binding signal (z-score),Gal3S(b1-4)Glc,1.73
same,glycan array binding signal (z-score),[21],1
same,glycan array binding signal (z-score),Gal6S(b1-4)GlcNAc6S,2.34
same,glycan array binding signal (z-score),[22],0
same,glycan array binding signal (z-score),[23],-0.562
same,glycan array binding signal (z-score),[24],0.659
same,glycan array binding signal (z-score),[25],0.082
